# High-throughput results (PubChem)
# Compounds with a hit are over-represented: about 4.5% of the library has one in this group of screens.
# Jurkat NFkB inh: inhibitors of induced NF-kB luciferase reporter, primary screen, TCR NF-kB activation inhibitor project, cell-based, luminescence, uHTS. Jurkat, PMA/ionomycin-induced NF-kB luciferase reporter. inhibition, % at 4 µM. 330,000 compounds, 0.53% hits; in the data active = inhibition above about 50%
# Mdm2 MdmX PPI: inhibitors of human Mdm2-MdmX association, primary screen, cell-based, luminescence, split luciferase, SaOS-2, uHTS; Protein Mdm4 (Homo sapiens) + E3 ubiquitin-protein ligase Mdm2 (Homo sapiens), …; SaOS-2 split-luciferase Mdm2/MdmX complementation; inhibition, % at 8 µM; 330,000 compounds, 3% hits; AID 485346, 2010;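 active = inhibition of at least 50% at 8 µM in the primary screen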
# Target sequence (O15151 whole entry, looked up): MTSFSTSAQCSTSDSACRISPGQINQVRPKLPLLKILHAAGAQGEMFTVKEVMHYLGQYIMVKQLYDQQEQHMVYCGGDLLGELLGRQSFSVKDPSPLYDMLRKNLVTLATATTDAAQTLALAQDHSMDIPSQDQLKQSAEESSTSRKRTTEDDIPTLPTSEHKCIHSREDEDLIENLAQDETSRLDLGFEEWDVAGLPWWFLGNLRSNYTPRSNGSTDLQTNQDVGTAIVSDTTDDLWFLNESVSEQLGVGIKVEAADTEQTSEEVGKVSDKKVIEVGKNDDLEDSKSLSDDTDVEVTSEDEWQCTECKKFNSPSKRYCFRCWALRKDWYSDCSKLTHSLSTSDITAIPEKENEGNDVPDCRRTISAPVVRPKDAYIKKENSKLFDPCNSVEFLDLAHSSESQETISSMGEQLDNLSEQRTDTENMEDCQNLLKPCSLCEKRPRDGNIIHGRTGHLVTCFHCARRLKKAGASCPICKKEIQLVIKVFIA
# Target sequence (Q00987 whole entry, looked up): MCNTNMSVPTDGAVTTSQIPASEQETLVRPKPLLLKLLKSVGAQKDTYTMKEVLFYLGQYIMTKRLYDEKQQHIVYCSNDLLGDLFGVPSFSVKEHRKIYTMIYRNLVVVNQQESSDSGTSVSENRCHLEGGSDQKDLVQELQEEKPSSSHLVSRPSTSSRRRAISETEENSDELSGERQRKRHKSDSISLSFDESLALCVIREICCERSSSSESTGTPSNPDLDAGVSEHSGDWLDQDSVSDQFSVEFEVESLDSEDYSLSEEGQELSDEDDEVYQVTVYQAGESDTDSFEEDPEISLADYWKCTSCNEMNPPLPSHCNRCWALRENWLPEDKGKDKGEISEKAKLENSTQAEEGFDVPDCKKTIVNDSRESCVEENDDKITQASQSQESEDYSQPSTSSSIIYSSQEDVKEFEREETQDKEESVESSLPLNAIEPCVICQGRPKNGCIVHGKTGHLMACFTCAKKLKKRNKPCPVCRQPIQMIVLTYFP
# CSC inhib: cancer stem cell viability inhibitors, primary screen, luminescence; cancer stem cell-like cells viability; inhibition, % at 7.5 µM; 300,000 compounds, 1.1% hits; AID 2717, 2010; in the data active = inhibition above about 75%; tested in HMLE shEcad cells
# aSyn UTR inh: MLPCN primary screen, SNCA 5' untranslated region. AID 1813, 2009. inhibition, % (tested at 7.5 µM). 300,000 compounds, 0.82% hits. alpha-synuclein 5'UTR reporter, inhibitor activity; in the data active = inhibition above about 60%;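 also: H4 neuroglioblastoma cells stably carrying SNCA 5'UTR luciferase fusion; 0% = DMSO wells and 100% = positive control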
# Gli-Sufu antag: Gli-Sufu pathway antagonists, primary screen, luciferase luminescence, Sufu-KO-LIGHT cells, uHTS | Sufu-KO-LIGHT fibroblasts, Gli luciferase reporter luminescence | 340,000 compounds, 0.74% hits | AID 588413, 2011 | inhibition, % at 5 µM;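 active = inhibition above about 55%, limit read from the data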;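 also: 0% = DMSO-treated cells and 100% = wells with medium but no cells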
# 697 NFkB inh: inhibitors of PMA/ionomycin-induced NF-kB reporter, 697 cells, primary screen, B-cell NF-kB inhibitor project, cell-based, luminescence, uHTS. AID 435022, 2010. inhibition, % at 4 µM. 697 B-cell NF-kB luciferase reporter, 16 h. 330,000 compounds, 0.33% hits; in the data active = inhibition above about 35%
# Mdm2 MdmX conf: Mdm2-MdmX complex disruptors, retested hits, confirmation, luminescence, single concentration; shares compounds with Mdm2 MdmX PPI; Mdm2-MdmX binding, luminescent assay; inhibition, % at 8 µM; 10,000 compounds, 55% hits; in the data active = inhibition above about 40%
# Full FLuc ctr: full-length luciferase signal inhibition, confirmation, counter-screen for Mdm2/MdmX interaction inhibitor project, cell-based, single concentration, SaOS-2; shares compounds with Mdm2 MdmX PPI; SaOS-2 full-length luciferase counterscreen, luminescence; inhibition, % at 8 µM; 6,200 compounds, 77% hits;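 active = mean inhibition at 8 µM reaching about 37%, which flags the compound as non-specific, limit read from the data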;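 also: p53-null SaOS-2 cells with luciferase driven by a doxycycline-inducible promoter; compound on cells about two nights before reading with doxycycline added after day one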
# * = called active by the depositor; ? = inconclusive; / = no result shown.
SMILES,Jurkat NFkB inh,Mdm2 MdmX PPI,CSC inhib,aSyn UTR inh,Gli-Sufu antag,697 NFkB inh,Mdm2 MdmX conf,others
O=C(Cn1c2ccccc2c(=O)c2cc([N+](=O)[O-])ccc21)Nc1ccccc1Cl,-1.6,52.6*,/,-9.1,4.9,0.1,15.8,
CCC(=O)Nc1nonc1-c1nc2ccccc2n1CCC(C)C,9.2,50.4*,-0.7,31.2,-8.7,-13.3,56.1*,Full FLuc ctr=55.9*
CC(C)(C)c1ccc(/C=N/Nc2cccc(C(=O)O)c2)cc1,-55.5,69.8*,-3.9,-17.3,-270.1,-97.2,61.5*,Full FLuc ctr=115.9*
O=C(O)C1C2CCC(O2)C1C(=O)NCc1ccc(Cl)cc1 (centres undefined),5.5,12.8,/,16.5,0.1,17.3,/,
CCS(=O)(=O)c1ncc(Cl)c(C(=O)Nc2ccc(S(=O)(=O)N3CCCC(C)C3)cc2)n1 (centres undefined),18.9,99.3*,118.1*,72.2*,20.2,-155.6,99.2*,Full FLuc ctr=51.2*
CN1CCN(/N=C/c2nc(-c3ccc(Cl)cc3)n3ccccc23)CC1,-55.2,-14.5,0.6,-0.7,-29.8,-91.3,/,
Cc1nc(NC(=O)/C=C/c2ccccc2)sc1C(=O)Nc1ccccc1Cl,1.8,23.5,-7.3,-16.3,-18.8,-16.7,/,
O=C1C=C(Nc2ccc(Cl)cc2Cl)CC(c2ccco2)C1 (centres undefined),24.7,50.6*,49.0,17.4,-6.6,-29.9,53.2*,Full FLuc ctr=62.1*
Cn1c2ccccc2c2cc([N+](=O)[O-])ccc21,1.2,17.9,3.4,23.8,1.3,8.8,/,
COc1cccc(C2C(C#N)=C(N)Oc3cc(N)ccc32)c1OC (centres undefined),9.4,-9.0,-16.5,14.9,-7.8,0.1,/,
Cc1ccc(C)c(S(=O)(=O)N2CCN(C(=O)CN3C(=O)NC(C)(C)C3=O)CC2)c1,-0.5,-1.9,0.0,/,0.9,18.2,/,
COC(=O)c1sccc1NC(=O)COc1ccc(Cl)cc1Cl,-9.7,25.7,-6.6,-161.7,-58.9,-10.6,/,
Cc1c2ccccc2c(C)c2c1ccc1ccccc12,-1.6,78.6*,25.7,/,-14.9,-41.1,40.0*,Full FLuc ctr=97.7*
CCOC(=O)C1CCN(Cc2ccc(O)c3ncccc23)CC1,3.7,81.0*,41.1,30.8,28.9,-16.2,61.5*,Full FLuc ctr=50.2*
Cc1cccn2c(=O)c3cc(C(=O)NC4CCCCC4)c(=N)n(Cc4ccc(F)cc4)c3nc12,42.4,57.7*,-7.7,20.7,-6.5,32.6,17.9,
N=c1n(CCN2CCCC2)c2ccccc2n1CC(O)c1ccc(Cl)c(Cl)c1 (centres undefined),-6.5,95.5*,32.1,-44.8,24.7,3.9,98.8*,Full FLuc ctr=103.5*
COc1ccc(N2CC(O)=C(c3nc(-c4ccc(Cl)cc4)cs3)C2=N)cc1,10.9,52.8*,-6.7,-56.9,6.8,-8.6,41.5*,Full FLuc ctr=62.6*
Cc1cc(C)n(CCNc2nc3nonc3nc2N2CCCCC2)n1,-0.5,-13.9,-26.8,-15.1,15.2,12.8,/,
Cc1cc(OC(C)C(=O)NCCCN2CCOCC2)c2c(C)c(C)c(=O)oc2c1 (centres undefined),-7.8,2.9,-8.7,-26.4,-2.7,16.8,/,
CCOC(=O)c1cc(-c2nnc(-c3ccc(Oc4ccccc4)cc3)o2)c(C)nc1C,13.3,36.7,19.0,-23.8,29.0,-3.1,/,
O=C(Nc1ccc(Cl)c(C(F)(F)F)c1)c1ccncc1,-4.6,11.8,-8.0,0.7,5.5,21.8,/,
CC12CCC3C(CCC4CC(O)CCC43C)C1CC(O)C2 (centres undefined),/,/,/,/,10.9,/,/,
CC1CN(C(=S)SCCN2C(=O)CCC2=O)CC(C)O1 (centres undefined),-11.0,14.3,-6.7,16.0,-0.9,17.3,/,
Cc1cc(N2CCN(C)CC2)ccc1NC(=O)c1ccc(-c2ccc(Cl)cc2)o1,40.4,51.9*,?,-12.0,8.0,-4.3,45.4*,Full FLuc ctr=74.2*
COc1cc(CNCCc2ccc(S(N)(=O)=O)cc2)ccc1OCC(=O)NC1CCCCC1,-2.2,22.7,-5.2,-29.1,2.7,4.6,/,
SMILES,Jurkat NFkB inh,Mdm2 MdmX PPI,CSC inhib,aSyn UTR inh,Gli-Sufu antag,697 NFkB inh,Mdm2 MdmX conf,others
CCOc1ccc(-n2c(N)c(-c3nc4ccccc4n3C)c3nc4ccccc4nc32)cc1,12.3,62.8*,-5.5,-5.9,12.0,-23.8,58.6*,Full FLuc ctr=65.5*
COc1ccc(CCNC(=O)C(=O)NCC2OCCN2S(=O)(=O)c2ccccc2)cc1 (centres undefined),-9.6,18.6,-8.3,5.4,3.2,6.9,/,
CCN(CC(=O)Nc1c(F)cccc1F)C(=O)c1cc(-c2cccs2)nn1-c1ccccc1,3.7,59.6*,/,18.3,1.9,-1.5,39.8,Full FLuc ctr=85.6*
O=c1cc(CN2CCN(c3ccccc3)CC2)c2cc(O)c(-c3ccccc3)cc2o1,5.1,72.6*,-2.5,52.9,7.0,-19.7,9.8,
Clc1ccc(CNc2nnnn2-c2ccccc2)c(Cl)c1,8.3,-9.5,0.2,-8.3,-17.4,-20.8,/,
COc1ccc(OC)c(C(=O)c2ccc(C(=O)Nc3ccc(NC(C)=O)cc3)cc2)c1,-10.6,74.5*,13.8,19.7,-3.1,-25.8,28.6,
COc1ccc(NS(=O)(=O)c2ccc(C)c(C(=O)OC(C)C(=O)N3CCOCC3)c2)cc1 (centres undefined),13.6,31.4,-10.5,-20.2,9.1,14.8,/,
O=c1[nH]c2ccccc2nc1NCc1ccccc1,-9.5,8.6,5.6,-8.0,-19.0,4.9,/,
CCOc1ccc(NC(=NCc2ccc3c(c2)OCO3)SC2CC(=O)N(c3ccccc3)C2=O)cc1 (centres undefined),1.6,59.8*,-9.0,7.4,9.2,-24.0,6.4,
CC(C)Sc1ncc(S(=O)(=O)c2ccccc2)c(=O)[nH]1,-0.1,21.6,-6.1,0.3,-4.9,3.1,/,
Cc1cc(NS(=O)(=O)c2cc(Cl)sc2Cl)no1,-10.2,2.7,-8.5,0.4,1.7,7.4,/,
COC(=O)c1ccc(CNC(=O)Cn2cnc3c(NCc4ccccc4)ncnc32)cc1,/,27.0,/,/,-23.8,-6.3,/,
O=C1/C(=C/c2ccccc2[N+](=O)[O-])COc2ccccc21,17.1,97.9*,-26.9,-113.6,-6.9,-6.7,44.7*,Full FLuc ctr=3.3
O=C1C=C(c2cc3ccccc3s2)C[C@@H](c2ccc3c(c2)OCO3)C1,8.8,66.8*,-10.6,/,-9.1,-20.3,41.3*,Full FLuc ctr=101.3*
